SKKanGAS inh: blocks kanamycin growth of S. pyogenes SKKanGAS strain; BacTiter-Glo, 6 h; inhibition, % at 7.5 µM; hit rate 1.3% among 300,000; AID 1662;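 active = mean replicate score, as percent of positive control median, at least 50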;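 note: strain carries kanamycin resistance gene driven by streptokinase promoter and grows in 40 µg/ml kanamycin; loss of luminescence reflects streptokinase promoter inhibition or plain growth inhibition; 0% = median of DMSO wells and 100% = positive control at its reference dose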
tim10-1 inh: tim10-1 yeast growth inhibition | hit rate 2.2% among 330,000 | S. cerevisiae tim10-1 ts strain growth, BacTiter-Glo, 24 h | inhibition, % at 20 µM;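 active = inhibition of at least 40%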;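 note: mutant grown at 25 °C; 0% = DMSO wells with yeast and 100% = wells holding no yeast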
TIM10 inh: TIM10 yeast growth inhibition | inhibition, % at 10 µM | hit rate 1.4% among 330,000 | S. cerevisiae TIM10 strain growth, BacTiter-Glo luminescence, 24 h;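 active = inhibition of 40% or more at the single tested concentration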;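 note: wild-type TIM10 isogenic control strain grown at permissive 25 °C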
NLRP3 yeast inh: NALP3 inhibition in yeast; inhibition, % at 10 µM; Yeast reconstituted NLRP3/ASC/caspase-1, beta-gal luminescence, 24 h; hit rate 0.39% among 330,000; AID 2825;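 active = inhibition of 50% or more; inactive = inhibition below 50%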;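 note: plate controls were induced DMSO wells for no effect and uninduced yeast grown without galactose for full effect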
tim23-1 inh: inhibits growth of tim23-1 mutant yeast | AID 463212 | hit rate 1.3% among 330,000 | inhibition, % at 20 µM | S. cerevisiae tim23-1 growth, BacTiter-Glo luminescence, 24 h;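 active = growth inhibition of the mutant yeast at or above 50%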;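 note: temperature-sensitive mutant grown at 25 °C; plate controls were DMSO-treated mutant yeast for no effect and medium wells lacking yeast for full effect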
NALP1 inh: NALP1 inhibition. S. cerevisiae NALP1/ASC/caspase-1 growth, X-gal OD620, 72 h. inhibition, % at 10 µM. hit rate 0.61% among 280,000. AID 2071; in the data active = inhibition mostly above about 24%, no sharp cut-off; inactive = mostly below about 32%
tim23-1 confirm: confirmation of tim23-1 mutant yeast growth inhibitors. shares compounds with tim23-1 inh. S. cerevisiae tim23-1 growth, BacTiter-Glo luminescence, 24 h. inhibition, % at 20 µM. hit rate 83% among 4,400. AID 463218;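 active = inhibition above about 39% in either of two replicate wells at 20 µM, limit read from the data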;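 note: temperature-sensitive tim23-1 mutant grown at 25 °C; 0% = DMSO wells with yeast and 100% = medium wells without yeast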
Starred values were filed as active, the others as inactive; · = no result given; ! = not active in a repeat. The list is not random: actives were taken first. Their share in the collection is about 4.9%.

SMILES	SKKanGAS inh	tim10-1 inh	TIM10 inh	NLRP3 yeast inh	tim23-1 inh	NALP1 inh	tim23-1 confirm
CC(=O)Nc1ccc2c(c1)CCc1ccccc1-2	0	39	14	28	40	27	·
CC1(c2ccc(Cl)cc2Cl)NC(=O)N(CC(=O)NC2CCCCC2)C1=O (configuration not stated)	·	-4	-7	7	9	·	·
CC1(C)Cc2c(cnn2-c2ccccc2)C(NC(=O)CCc2ccc(=O)[nH]n2)C1 (configuration not stated)	28	7	-8	6	11	17	·
COc1ccc(C)cc1NC(=O)CN1C(=O)C(=O)N(C2CCCC2)C1=O	·	7	2	-2	0	·	·
CNCCNC[C@H](Cc1cccc2ccccc12)NCCc1ccccc1	·	-5	-3	4	-16	·	·
CC/C(=C(\c1ccccc1)c1ccc(OCCN(C)C)cc1)c1ccccc1	66*!	33	29	41	43	·	34
CCn1c2c(c(=N)c3c1CCC3)CCCC2	0	-13	2	6	-8	2	·
Cc1nn(-c2ccc(F)cc2)c(C)c1NS(=O)(=O)c1ccc2ccccc2c1	-3	0	20	1	66*	4	60*
CC1(C)O[C@@H]2[C@H](O1)[C@@H](CO)O[C@H]2n1cnc2c(N)ncnc21	·	-10	-8	13	-2	·	·
Cc1ccccc1OCc1nc2ccccc2c(=O)n1NC(=O)c1ccco1	5	20	10	9	53*	-10	38
CCc1ccc(C2CC(=O)NC(SCC(=O)OC(C)C)=C2C#N)cc1 (configuration not stated)	-6	32	12	18	55*	-6	57*
CCOc1ccccc1NC(=O)C(=O)N/N=C/c1cc(Br)ccc1O	23	25	18	1	59*	-4	51*
Cc1ccc2c(c1)/C(=C/c1ccccc1C)C(=O)N2	-1	37	30	-9	53*	23	42*
NC(=S)N/N=C/c1ccc(-c2ccc(Cl)c(Cl)c2)o1	-18	39	27	18	58*	-6	60*
COc1ccc(CNC(=O)CNC(C)c2ccc(F)cc2)cc1 (configuration not stated)	7	8	-6	24	5	9	·
COc1ccc(NC(=O)c2cccs2)cn1	4	16	19	29	52*	-4	48*
COc1ccc(OC)c(NC(=S)NCc2ccccc2OC)c1	11	23	15	17	27	11	·
CSCCC(NS(=O)(=O)c1ccccc1F)C(=O)N1CCCCCCC1 (configuration not stated)	-3	25	17	6	20	5	·
CCOC(=O)c1nnc(-c2ccccc2)nc1Oc1ccccc1Cl	0	34	39	31	53*	32	56*
N#C/C(=C\c1ccccc1)C(=O)Nc1ccccn1	-1	14	30	11	53*	23	25
CCc1ccc(NC(=O)/C(C#N)=C/c2ccncc2)cc1	1	37	22	0	74*	-8	66*
CCc1ccc(/C=N/NC(=O)c2nnn(-c3nonc3N)c2C(C)C)cc1	28	-5	-1	5	12	14	·
C=CCN=c1scc(-c2ccco2)n1/N=C/c1ccc(O)c(O)c1O	-3	-10	-6	15	64*	-5	62*
O=C(COc1ccccc1-c1ccccc1)N/N=C/c1ccncc1	3	16	14	34	53*	-7	44*
Cc1ccc(C(=O)CCC(=O)Nc2ncccc2C)cc1	·	-6	9	14	10	·	·
SMILES	SKKanGAS inh	tim10-1 inh	TIM10 inh	NLRP3 yeast inh	tim23-1 inh	NALP1 inh	tim23-1 confirm
CCOC(=O)Cc1csc(SCC(=O)Nc2oc(C)c3c(C)n[nH]c(=O)c23)n1	·	-2	-4	13	-4	·	·
CCOc1ccc(NC(=S)N2CCC(c3ccc(C)cc3)C2)cc1 (configuration not stated)	8	31	34	30	64*	6	41*
O=C(N/N=C/C=C\c1ccco1)c1cccs1	0	9	23	18	64*	-5	53*
COc1ccc(CCn2c(C(C)C)nc3oc4ccccc4c(=O)c3c2=O)cc1	2	4	1	16	51*	-21	41*
O=Cc1cnc2ccccc2c1-c1ccccc1	-5	12	2	21	63*	4	58*
O=C(NCc1ccc2c(c1)OCO2)c1ccc(-c2ccc(Cl)cc2)o1	-8	19	33	30	55*	18	54*
CC(C)CN1Cc2ccccc2Oc2cc(Br)ccc2S1(=O)=O	·	18	-3	·	51*	·	24
CCc1cc(C(=O)OCC(=O)N2CCC(c3ccccc3)=N2)sc1C	27	22	5	15	16	14	·
Cc1ccccc1Nc1nc2ccccc2s1	15	32	22	25	50*	31	35
O=C1[C@H]2CCC=C[C@H]2[C@H](c2cccc(Br)c2)N1Cc1ccccc1	·	31	37	·	58*	·	53*
C/C(=N\Nc1nc2ccccc2s1)c1cccs1	50*	32	20	0	64*	13	48*
COc1ccc(C(=O)NN2C(=O)C3CCC(C)(C2=O)C3(C)C)cc1 (configuration not stated)	-3	12	-1	-2	29	18	·
COc1cc(C(=O)N2CCN(C(=O)c3cc(-c4ccc(Br)cc4)n[nH]3)CC2)cc(OC)c1OC	7	-9	-12	24	-4	16	·
Cc1ccc(Cl)c(NC(=O)COC(=O)c2cc[n+]([O-])cc2)c1Cl	·	-2	-3	-4	12	·	·
CC1(C)CC(=O)C=C(c2ccc(I)cc2)C1	·	13	-12	19	51*	·	41*
O=C(Nc1ncc(Cc2ccccc2)s1)C1=NCCN1	-11	14	8	-10	-11	-12	·
Cc1ccc2occ(/C=N/NC(=O)c3ccccc3Br)c(=O)c2c1	3	31	23	10	63*	19	66*
Oc1c(Cl)cc(Cl)cc1C=Nc1ccccc1N1CCCC1	36	18	14	-13	57*	38	54*

High-throughput results (PubChem)
